According to PubChem BioAssay AID2796 (The Scripps Research Institute Molecular Screening Center, 2010):
Hit rate of the full screen: of about 320,000 compounds, about 8,000 (2.5%) were called active. Rule as the data show it: active = activation above about 47%; inactive = the rest. The full list was thinned out, with actives kept by preference.

target: Aryl hydrocarbon receptor (Homo sapiens) (UniProt P35869); assay: AHR activators, primary screen, cell-based, luminescence, luciferase reporter, human (AID 2796); conditions: AHR-responsive luciferase reporter cells, at 5 µM, hits give high values;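 also: 0% = vehicle wells and 100% = reference agonist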
Sequence (P35869 whole entry, looked up): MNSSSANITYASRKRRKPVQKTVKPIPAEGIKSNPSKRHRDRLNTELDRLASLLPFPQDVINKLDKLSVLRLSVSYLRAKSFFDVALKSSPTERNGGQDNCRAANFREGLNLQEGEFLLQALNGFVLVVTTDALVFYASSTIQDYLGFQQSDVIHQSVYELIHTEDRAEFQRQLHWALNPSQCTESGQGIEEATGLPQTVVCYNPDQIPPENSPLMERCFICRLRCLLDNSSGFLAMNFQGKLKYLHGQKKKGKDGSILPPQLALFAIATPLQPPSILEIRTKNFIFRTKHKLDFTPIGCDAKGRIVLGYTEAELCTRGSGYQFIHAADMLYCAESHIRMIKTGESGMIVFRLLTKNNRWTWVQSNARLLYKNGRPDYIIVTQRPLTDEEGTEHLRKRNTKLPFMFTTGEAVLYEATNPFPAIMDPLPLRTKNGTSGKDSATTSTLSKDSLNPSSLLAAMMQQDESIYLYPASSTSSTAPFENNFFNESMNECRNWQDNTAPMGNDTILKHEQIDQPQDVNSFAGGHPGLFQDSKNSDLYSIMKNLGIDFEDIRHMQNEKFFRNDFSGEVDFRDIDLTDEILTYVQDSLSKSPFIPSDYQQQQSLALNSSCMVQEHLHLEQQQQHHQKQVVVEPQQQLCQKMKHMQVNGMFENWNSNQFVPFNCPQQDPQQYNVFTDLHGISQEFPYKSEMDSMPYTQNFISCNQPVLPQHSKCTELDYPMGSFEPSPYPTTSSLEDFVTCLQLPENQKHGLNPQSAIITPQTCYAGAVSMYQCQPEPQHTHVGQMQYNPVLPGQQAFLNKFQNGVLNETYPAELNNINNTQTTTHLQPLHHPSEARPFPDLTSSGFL

Row | SMILES | activation
1 | Cc1nc2c(c(C)nn2-c2ccccc2)c(C)c1C | 45.6% (inactive)
2 | Cn1ncc(Br)c1C(=O)NCc1cccs1 | -1.33% (inactive)
3 | Cc1ccc2nc(/C(C#N)=C\c3ccc(OC(=O)c4cccs4)cc3)[nH]c2c1 | 80.8% (active)
4 | CCS(=O)(=O)N1Cc2ccccc2CC1C(=O)Nc1nc2ccc(F)cc2s1 (stereo not given) | -3.42% (inactive)
5 | O=C(NC(=S)N1CCc2ccccc21)c1ccco1 | 8.66% (inactive)
6 | CC1CCCCC12NC(=O)N(CC(=O)Nc1ccc(S(=O)(=O)Nc3ncccn3)cc1)C2=O (stereo not given) | 0.23% (inactive)
7 | Cc1c2cnn(CC(=O)NCc3ccccn3)c(=O)c2c(C)n1Cc1ccc(Cl)cc1 | 1.4% (inactive)
8 | CCOc1ccccc1NC(=O)CCS(=O)(=O)c1cccc2nsnc12 | 11.7% (inactive)
9 | COc1cccc(OC)c1C(=O)Nc1sc2c(c1C(N)=O)CCCC2 | 49.1% (active)
10 | O=C(COC(=O)c1ccc([N+](=O)[O-])o1)NC12CC3CC(CC(C3)C1)C2 | 0.67% (inactive)
11 | Cc1ccc2c(Cl)c(C(=O)NCCCn3ccnc3)sc2c1 | 55.7% (active)
12 | Cc1nc(-c2ccccc2)cn2c1nc1ccccc12 | 77% (active)
13 | CCOc1ccc(C(O)Cc2nc3ccccc3n2C)cc1 (stereo not given) | 118% (active)
14 | CC(=O)Nc1cccc(-c2nc3ccccc3s2)c1C | -9.79% (inactive)
15 | Cc1ccc(NC(=O)CSc2cccc3cccnc23)c(C)c1 | 10.7% (inactive)
16 | CCOC(=O)N1CCN(C(=O)COCc2cc(-c3ccc4c(c3)OCO4)on2)CC1 | 0.94% (inactive)
17 | O=[N+]([O-])c1ccc(N/N=C/c2ccccc2)cc1 | -1.64% (inactive)
18 | Cc1cnc(C(=O)OCC(=O)Nc2ccc(Cl)cc2Cl)cn1 | 2.01% (inactive)
19 | COc1ccccc1NC(=O)C1=C(C)Nc2ncnn2C1c1ccc(C)o1 (stereo not given) | 13.1% (inactive)
20 | Cc1noc(C)c1C(=O)Nc1ccccn1 | 4.67% (inactive)

Row | SMILES | activation
21 | CC(C)[C@H](NC(=O)N1CCn2c1nc1ccccc12)C(=O)NCc1ccc2c(c1)OCO2 | 6.92% (inactive)
22 | CCn1c(=O)cc(SCC(=O)NCc2ccc3c(c2)OCO3)c2ccccc21 | 6.43% (inactive)
23 | Cc1cc(NC(=O)CSc2nnc(-c3ccco3)n2N)no1 | 1.53% (inactive)
24 | COc1cc(/C=C2/C(=O)ON=C2C)ccc1OCc1ccccc1F | 0.62% (inactive)
25 | CCN(c1ccccc1)S(=O)(=O)c1ccc(C(=O)Nc2nccs2)cc1 | 3.71% (inactive)
26 | COc1ccccc1C(=O)NCC(=O)OCC(=O)NNC(=O)c1ccc(Br)cc1 | 0.52% (inactive)
27 | Cc1ccc2[nH]c(=O)c(CN(CCCN(C)C)C(=O)Nc3cccc(Cl)c3)cc2c1 | 0.48% (inactive)
28 | COCCN(CCOC)S(=O)(=O)c1ccc(C(=O)Nc2nc3c(s2)CCc2ccccc2-3)cc1 | 11.6% (inactive)
29 | O=C(COC(=O)c1cc(=O)[nH]c2ccccc12)Nc1nc(-c2cccc(Br)c2)cs1 | 5% (inactive)
30 | O=C(N/N=C/c1c[nH]c2ccccc12)c1ccccc1O | 19% (inactive)
31 | COc1cccc(CNS(=O)(=O)c2ccc3c(c2)N(C(C)=O)CCS3)c1 | 7.96% (inactive)
32 | Oc1ccccc1-c1cc(-c2ccc(Cl)cc2)n[nH]1 | 52.2% (active)
33 | Fc1ccccc1-c1cc2cc3c(cc2cn1)OCO3 | 77.2% (active)
34 | CCC(C)(C(=O)NC1CCCCC1)N(C)C(=O)c1ccc2c(c1)OCO2 (stereo not given) | -0.09% (inactive)
35 | O=C(CCCCCn1c(=O)[nH]c2ccccc2c1=O)NCCc1c[nH]c2ccccc12 | 54.7% (active)
36 | O=C(Nc1cccc2c1N(C(=O)c1ccco1)CCC2)c1ccco1 | 2.88% (inactive)
37 | O=C(CCN1C(=O)c2ccccc2C1=O)NCCCn1ccnc1 | 6.16% (inactive)
38 | c1ccc(-c2cc(-c3nnc4sc(-c5ccccn5)nn34)[nH]n2)cc1 | -8.07% (inactive)
39 | CC(=O)NC(=S)Nc1ccc(NC(=O)c2cccnc2)cc1 | 0.34% (inactive)
40 | C=CCN(CC=C)S(=O)(=O)c1ccc(C(=O)Nc2nc3c(s2)CCc2ccccc2-3)cc1 | 50.7% (active)

Row | SMILES | activation
41 | CCOC1CS(=O)(=O)CC1OCC (stereo not given) | 1.87% (inactive)
42 | Cn1c(N)c(C(=O)COC(=O)c2ccc3ccccc3c2)c(=O)n(C)c1=O | -1.74% (inactive)
43 | CCOC(=O)Cc1csc(SCc2cc(=O)oc3cc(O)ccc23)n1 | -1.46% (inactive)
44 | CCN(CC)S(=O)(=O)c1ccc(N2CCCC2)c(NC(=O)c2ccc([N+](=O)[O-])o2)c1 | 0.5% (inactive)
45 | CN(C)c1ccc(NC(=O)CN2C3CCCC2CC(NC(=O)c2ccccc2)C3)cc1 (stereo not given) | 7.23% (inactive)
46 | COCCNC(=S)N(CCc1c(C)[nH]c2ccc(C)cc12)Cc1cccnc1 | 20.1% (inactive)
47 | Cc1cc2ncn(CCCCOc3ccccc3)c2cc1C | -0.22% (inactive)
48 | COc1cccc(CC(=O)Nc2ccc(-c3csc(C)n3)cc2)c1 | -4.95% (inactive)
49 | CNc1ccc([N+](=O)[O-])cc1C(=O)O | -2.24% (inactive)
50 | CCc1ccccc1N(CC(=O)N1CCN(c2ccccc2F)CC1)S(C)(=O)=O | -0.81% (inactive)
51 | Cc1ccnc(NC(=O)c2ccc(Cl)c([N+](=O)[O-])c2)c1 | 104% (active)
52 | CCOC(=O)c1nc(C)n(-c2ccc(Cl)cc2Cl)n1 | 2.68% (inactive)
53 | COc1ccc(Cc2nnc(SCC(=O)Nc3ccc(C)c(Cl)c3)[nH]c2=O)cc1 | -0.12% (inactive)
54 | CCOCCCN(C)C1CCN(C(=O)c2oc3ccccc3c2NC(=O)COc2cccc(C)c2)CC1 | -0.33% (inactive)
55 | O=C(CC12CC3CC(CC(C3)C1)C2)Nc1ccc2c(c1)COC2=O | 0.6% (inactive)
56 | C/C(=N/NC(=O)c1ccc(Br)o1)c1ccc(C)o1 | 52.7% (active)
57 | Cc1ccc(C(=O)N/C(=C\c2cccs2)C(=O)NCCc2ccccn2)cc1C | 0.25% (inactive)
58 | CCC(C)NC(=O)C1CCCN(C(=O)NC2CCCCC2)C1 (stereo not given) | 2.48% (inactive)
59 | O=C(NC(C(=O)NCCN1CCOCC1)C12CC3CC(CC(C3)C1)C2)C1CCCCC1 (stereo not given) | 2.26% (inactive)
60 | O=C(NC1CC1)C(Cc1ccccc1)NS(=O)(=O)c1ccccc1F (stereo not given) | 3.6% (inactive)
